High-throughput results: PubChem, National Center for Advancing Translational Sciences (NCATS)
A selection: hits, their analogues and other compounds. The true share with any hit is near 2.4%.
D2 PAM-1: HTS Assay for Positive Allosteric Modulators of the Human D2 Dopamine Receptor: Primary Screen for Potentiators | D(2) dopamine receptor (Homo sapiens), P14416 | HEK293 T-REx D2, calcium flux, EC20 dopamine potentiation | hit rate 0.34% among 340,000 | AID 485347, 2010 | potentiation, % at 10 µM;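 active = potentiation over 3 SD above the plate norm, cut at about 30% in these data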; also: 0% is about no effect
Target sequence (P14416 whole entry, looked up): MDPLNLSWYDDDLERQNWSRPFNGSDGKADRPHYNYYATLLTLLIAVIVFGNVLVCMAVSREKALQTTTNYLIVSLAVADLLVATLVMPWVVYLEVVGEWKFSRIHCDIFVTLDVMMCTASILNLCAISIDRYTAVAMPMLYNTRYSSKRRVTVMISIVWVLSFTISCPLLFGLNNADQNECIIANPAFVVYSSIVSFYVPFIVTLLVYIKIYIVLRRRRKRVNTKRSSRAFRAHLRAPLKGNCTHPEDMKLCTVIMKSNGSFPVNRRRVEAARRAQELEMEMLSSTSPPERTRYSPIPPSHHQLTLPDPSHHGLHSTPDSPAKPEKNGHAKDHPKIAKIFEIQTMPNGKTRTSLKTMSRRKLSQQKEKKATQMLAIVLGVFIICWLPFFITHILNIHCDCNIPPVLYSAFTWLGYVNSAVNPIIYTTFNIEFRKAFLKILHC
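Potentiation of an EC20 dopamine calcium response measured kinetically over 180 s, after a preceding 180 s compound-only read flagging agonists. Cells: inducible Hek293 Trex D2 line, 4000/well, cultured overnight at 30 C before dye loading.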
D2 ag-1: HTS Assay for Allosteric Agonists of the Human D2 Dopamine Receptor: Primary Screen for Agonists. D(2) dopamine receptor (Homo sapiens), P14416. HEK293 T-REx D2 cells, calcium flux agonist mode. activation, % at 2 µM. hit rate 0.53% among 340,000;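 active = activation over 3 SD above normal in the single-dose calcium agonist read, cut at about 30% in these data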; also: 0% is about no effect
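Tetracycline-induced HEK293 T-REx cells with force-coupled D2 receptor, plated overnight at 30 C, loaded with no-wash calcium dye. After a 10 s baseline, compound was pin-added and calcium flux read kinetically for 180 s; calcium rises flagged agonists.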
D2 antagonist: HTS Assay for Allosteric Antagonists of the Human D2 Dopamine Receptor: Primary Screen for Antagonists | hit rate 2% among 340,000 | HEK293 TREx D2 cells, calcium flux, dopamine EC80 | inhibition, % at 10 µM | AID 485344, 2010 | D(2) dopamine receptor (Homo sapiens), P14416; in the data active = inhibition above about 30%; inactive = below that, where a call was filed; also: 0% is about no effect
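Measurement of antagonist activity uses fluorescent calcium dye in inducible HEK293 T-REx D2 cells: 10 s baseline, compound addition with 180 s read, EC80 dopamine addition with a further 180 s read.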
D2 ag-2: Beta-Arrestin HTS for Positive Allosteric Modulators of the Human D2 Dopamine Receptor: Agonists. D(2) dopamine receptor (Homo sapiens), P14416. DiscoveRx PathHunter D2 beta-arrestin, luminescence, 90 min; 100% = 57 uM dopamine signal. activation, % (concentration not given with the values). hit rate 0.084% among 360,000. AID 624465, 2012; in the data active = activation above about 40%; inconclusive = between about 15% and that limit
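DiscoveRx PathHunter D2 beta-arrestin cells (2,100/well) attached overnight, then compound-stimulated 90 min at 37 C in HBSS/10 mM HEPES/0.1% Tween-20 buffer; beta-galactosidase complementation read by luminescence after 1 h at ambient temperature. Dopamine 57 uM final (EC100) as control.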
D2 PAM-2: Beta-Arrestin HTS for Positive Allosteric Modulators of the Human D2 Dopamine Receptor: Potentiators; D(2) dopamine receptor (Homo sapiens), P14416; DiscoveRx D2 beta-arrestin cells, luminescence, 90 min; 100% = 57 uM dopamine signal; potentiation, % (test concentration not listed); hit rate 0.23% among 360,000; AID 624464, 2012; in the data active = potentiation above about 50%; inconclusive = mostly about 30% to 49%
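PathHunter D2 cells, attached overnight at 37 deg C, received compound in DMSO plus dopamine at EC20 (50 nM final) for 90 min at 37 deg C. Beta-arrestin recruitment was read as luminescence after 1 h with detection reagent at ambient temperature.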
* marks the source's active call; other numbers are inactive results; ? = inconclusive; . = no result given.

SMILES | D2 PAM-1 | D2 ag-1 | D2 antagonist | D2 ag-2 | D2 PAM-2
Cc1ccc(CNC(=O)c2cc(C3CC3)nc3c2cnn3C(C)C)cc1 | -37 | -1 | 39* | 2 | -43
O=C(Nc1ccc(Cl)cc1Cl)Nn1cnnc1 | -2 | 1 | -9 | -5 | -15
CCOC(=O)C1(CC2CCCCO2)CCN(Cc2ccc(OC)cc2F)CC1 (centres undefined) | -21 | -1 | 61* | -3 | -15
COc1ccc(-c2noc(CSc3nnc(-c4ccncc4)n3-c3ccc(C)cc3)n2)cc1 | -3 | 3 | . | . | .
CCOC(=O)C(=NCCCN(C)C)NNc1cc(C(F)(F)F)ccc1Cl | -14 | -1 | 35* | 0 | -6
CCOC(=O)C1(C)C=C(Nc2ccc(O)cc2)C(=O)N1c1ccc(O)cc1 (centres undefined) | -1 | -1 | -4 | ? | 104*
Cc1cc(C(=O)CN2C(=O)C(=O)N(C3CCCC3)C2=O)c(C)n1CCc1ccccc1 | 20 | 8 | -13 | 0 | 10
CCN(CC)S(=O)(=O)c1ccc(NC(=O)c2nn(C)c3c2CSc2ccccc2-3)cc1 | 10 | 1 | . | . | .
CC(=O)c1sc(N/N=C\c2ccc(Br)cc2)nc1C | 10 | 1 | 2 | 5 | 13
O=C(Nc1ccon1)Nc1ccc(F)cc1F | -3 | 0 | 31* | -2 | -1
O=[N+]([O-])c1ccc(N2CCN(CCO)CC2)cc1NCc1ccco1 | -22 | -1 | 34* | -4 | -40
CCC(C)NCCOc1cc(C)cc(C)c1C (centres undefined) | -20 | 1 | 51* | -6 | -15
CCOc1ccc(NC(=O)Cn2c(=O)cc(C)c3c(C)nn(-c4cccc(Cl)c4C)c32)cc1 | 5 | 0 | . | . | .
CN(C)/C=C1\C=C2C(=O)c3ccccc3N2C1=O | -7 | 96* | 18 | 5 | 4
COC(=O)c1c(NC(=O)c2ccco2)sc2c1CCC2 | 30* | -3 | 2 | -6 | 5
CSc1ncc2c(n1)-c1ccccc1N(Cc1ccccc1)S2(=O)=O | -6 | 0 | . | . | .
COc1cccc(NC(=O)CSC2=Nc3ccccc3C3=NC(CCC(=O)NCCc4ccccc4)C(=O)N23)c1 (centres undefined) | 4 | 0 | . | . | .
Cc1[nH]c2ccccc2c1/C=N/Nc1ccc(F)cc1F | 1 | 1 | 31* | . | .
COc1ccccc1C(=O)NCCC(=O)NCCOc1ccccc1 | -1 | 0 | -10 | -2 | -3
CC(=O)c1ccc2c(c1)C1C=CCC1C(c1ccc(S(=O)(=O)N3CCOCC3)cc1)N2 (centres undefined) | 14 | 1 | 3 | 10 | 61*
O=C(c1nc2ccccn2c1CNCCCn1ncc2ccccc21)N1CCOCC1 | -8 | 0 | -6 | -2 | -7
O=C(Nc1ccccc1)c1ccc(CN2CCc3ccccc3C2)cc1 | . | -1 | 54* | 1 | -12
Cn1c(=O)cc(OCCCC(=O)NCCN2CCN(c3ccccc3F)CC2)c2ccccc21 | -25 | 32* | 36* | -2 | -9
S=C(Nc1ccc(Cl)cc1)NC1CC2CCC(C1)N2Cc1ccccc1 (centres undefined) | -28 | 3 | 93* | 4 | -24
CCOc1ccc(CNc2ccc(N3CCCC3)cc2)cc1 | 2 | 0 | -28 | 2 | 3
SMILES | D2 PAM-1 | D2 ag-1 | D2 antagonist | D2 ag-2 | D2 PAM-2
CC12CCC(=O)N1C(C(=O)N1CCN(c3cccc(Cl)c3)CC1)CS2 (centres undefined) | -19 | 1 | 71* | 11 | 6
CCN(c1ccccc1)S(=O)(=O)c1ccc(NC(=O)c2cc(=O)c3ccc(C)c(C)c3o2)cc1 | 6 | -1 | . | . | .
COc1ccc(S(=O)(=O)N2CCC(C(=O)NCCN3CCOCC3)CC2)cc1C | -4 | 1 | 34* | -4 | -10
COc1ccc(C(=O)Nc2cc(C)c(NC(=O)c3ccccn3)cn2)cc1 | 35* | 0 | -24 | -2 | -3
Cc1ccc(S(=O)(=O)c2cc3c(=O)n4ccccc4nc3n(C)c2=N)cc1C | 36* | 0 | 4 | -3 | -3
COc1cccc(CNC(=O)CSc2ccc(-c3sc(-c4ccccc4)nc3C)nn2)c1 | 1 | 0 | . | . | .
CCc1ccc(OCC(=O)NNC(=O)c2ccc(NC(=O)C3CC3)cc2)cc1 | 6 | 0 | 31* | 3 | -14
CCN1CCN(c2ccc([N+](=O)[O-])c(Sc3nc4ccccc4[nH]3)c2)CC1 | -25 | -2 | 87* | -6 | -21
Cc1ccc(-n2[nH]c(C)c(C=Nc3ccc(S(=O)(=O)Nc4nc(C)cc(C)n4)cc3)c2=O)c(C)c1 | 6 | 1 | -5 | -1 | 12
COc1ccc(N2C(=O)C(Cl)=C(N3CCN(Cc4ccccc4)CC3)C2=O)cc1 | . | . | . | -2 | 1
Cc1ccc(NC2=NCC(=O)N2c2ccc3c(c2)OCCO3)c(C)c1 | 31* | -1 | 9 | -1 | -10
CCOC(=O)c1cccc(NC(=O)COc2ccc([N+](=O)[O-])cc2)c1 | . | . | . | 0 | -17
Cc1ccc2[nH]c3c(c2c1)CN(C(=O)CN1CCSCC1)CC3 | -4 | -3 | -13 | . | .
Cc1c(C(=O)Nc2cccc(F)c2)oc2c1-c1nn(Cc3c(F)cccc3Cl)cc1CC2 | 8 | 0 | . | . | .
CCN(C(=O)CSc1ncc2c(n1)-c1cc(Cl)ccc1N(Cc1ccccc1)S2(=O)=O)c1cccc(C)c1 | 6 | . | . | . | .
Cc1cc(NC(=O)CSc2nnc(-c3ccccc3)c(-c3ccccc3)n2)no1 | -7 | -1 | 80* | 1 | -2
CC(C)C(=O)NNC(=O)CN1CCN(c2nc(-c3ccccc3)cs2)CC1 | 3 | 2 | -1 | -3 | -2
C=CC[C@@H]1C=C[C@H](O/N=C/[C@@H](NS(=O)(=O)c2ccc(C)cc2)[C@H](C)/C=C/CC(=O)OC)[C@@H](CO)O1 | 3 | -1 | 31* | . | .
Cc1ccc(NC(=O)Cn2ccsc2=N)cc1S(=O)(=O)N(C)C | -24 | 0 | 36* | -3 | -15
CCCCNc1c(-c2ccc(SC3CCCCC3)c(OC)c2)nc2ccc(C)cn12 | . | . | . | 7 | 2
